In PubChem BioAssay AID1159580 (chemical genetic matrix, 2015):
Where “and” joins values, the source holds several entries; their conditions need not be identical. Identical values can stand only once. Screen size: about 5,500 compounds; about 2,000 (36%) were called active. Another 18% or so got no clear call; they are omitted. No stated cut-off is given here; in the data, active means normalized growth mostly below about 0.91 (no sharp cut-off); inconclusive means no clear call, values can overlap the other calls; inactive means mostly above about 0.92. The list shows a part of the results.

Assay: chemical genetic growth profiling, strain panel (AID 1159580);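 further: tested at 20 µM; growth read once vehicle control cultures reached saturation at 30 °C; 1 = growth at the plate median or of vehicle wells; lower values mean less growth of the strain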
Conditions: S. cerevisiae deletion strains, growth OD

Measured: normalized growth

COC(=O)C(N)CS (stereo unspecified)
inactive: locus YAL013W, strain DEP1, hits give low values 0.991 | locus YAL021C, strain ccr4, hits give low values 0.93 | locus YAL026C, strain drs2, hits give low values 0.967 | locus YAL030W, strain snc1, hits give low values 0.993 | locus YBL061C, strain skt5, hits give low values 0.998 | locus YBR009C, strain hhf1, hits give low values 0.958 | locus YBR021W, strain FUR4, hits give low values 0.994 | locus YBR023C, strain chs3, hits give low values 1.02 | locus YBR171W, strain sec66, hits give low values 0.984 | locus YBR229C, strain ROT2, hits give low values 0.992 | locus YBR231C, strain swc5, hits give low values 0.974 | locus YBR279W, strain paf1, hits give low values 1.01 | locus YCL011C, strain gbp2, hits give low values 0.996 | locus YCL016C, strain dcc1, hits give low values 1.04 | locus YCL029C, strain bik1, hits give low values 0.964 | locus YCL069W, strain vba3, hits give low values 0.954 | locus YCR088W, strain abp1, hits give low values 0.982 | locus YDL005C, strain med2, hits give low values 1 | locus YDL035C, strain GPR1, hits give low values 0.978 | locus YDL040C, strain nat1, hits give low values 0.99 | locus YDL074C, strain BRE1, hits give low values 0.98 | locus YDL101C, strain DUN1, hits give low values 0.984 | locus YDL134C, strain PPH21, hits give low values 0.977 | locus YDL185W, strain tfp1, hits give low values 0.966 | locus YDL192W, strain arf1, hits give low values 0.975 | locus YDR001C, strain nth1, hits give low values 0.984 | locus YDR069C, strain doa4, hits give low values 0.959 | locus YDR101C, strain arx1, hits give low values 0.985 | locus YDR137W, strain rgp1, hits give low values 0.924 | locus YDR150W, strain NUM1, hits give low values 0.996 | locus YDR159W, strain sac3, hits give low values 0.929 | locus YDR162C, strain NBP2, hits give low values 0.985 | locus YDR195W, strain ref2 1.03 | locus YDR297W, strain sur2, hits give low values 0.98 | locus YDR318W, strain mcm21, hits give low values 0.93 | locus YDR334W, strain swr1, hits give low values 0.959 | locus YDR335W, strain msn5, hits give low values 0.995 | locus YDR388W, hits give low values 0.951 | locus YDR392W, strain spt3, hits give low values 0.806 | locus YDR502C, strain sam2, hits give low values 0.98 | locus YEL003W, strain gim4, hits give low values 0.966 | locus YEL037C, strain rad23, hits give low values 0.978 | locus YEL061C, strain CIN8 (second series), hits give low values 0.966 | locus YEL061C, strain CIN8, hits give low values 0.997 | locus YER015W, strain faa2, hits give low values 0.997 | locus YER016W, strain bim1, hits give low values 0.997 | locus YER110C, hits give low values 0.991 | locus YER111C, strain swi4, hits give low values 1.03 | locus YER155C, strain BEM2 (second series), hits give low values 0.886 | locus YER155C, strain BEM2, hits give low values 1 | locus YER167W, strain BCK2, hits give low values 0.971 | locus YFR010W, strain ubp6, hits give low values 0.94 | locus YGL078C, strain dbp3, hits give low values 0.988 | locus YGL086W, strain mad1, hits give low values 0.976 | locus YGL167C, strain pmr1, hits give low values 0.977 | locus YGL173C, strain kem1, hits give low values 0.938 | locus YGL227W, strain vid30, hits give low values 0.971 | locus YGL240W, strain doc1, hits give low values 0.941 | locus YGL248W, strain PDE1, hits give low values 0.959 | locus YGL253W, strain hxk2, hits give low values 0.976 | locus YGR078C, strain PAC10, hits give low values 0.976 | locus YGR135W, strain pre9, hits give low values 0.947 | locus YGR229C, strain SMI1, hits give low values 0.949 | locus YGR252W, strain gcn5, hits give low values 0.883 | locus YHR013C, strain ard1, hits give low values 0.938 | locus YHR027C, strain rpn1, hits give low values 0.97 | locus YHR030C, strain SLT2, hits give low values 0.99 and 1.05 | locus YHR079C, strain IRE1 (second series), hits give low values 0.964 | locus YHR079C, strain IRE1, hits give low values 1.04 | locus YHR094C, strain hxt1, hits give low values 0.991 | locus YHR129C, strain ARP1, hits give low values 0.992 | locus YHR142W, strain chs7, hits give low values 1 | locus YHR200W, strain rpn10, hits give low values 0.973 | locus YIL066C, strain RNR3, hits give low values 0.975 | locus YIL073C, strain SPO22, hits give low values 0.903 | locus YIL125W, strain kgd1, hits give low values 0.991 | locus YIR030C, strain dcg1, hits give low values 0.984 | locus YJL092W, strain hpr5, hits give low values 0.995 | locus YJL095W, strain BCK1 (second series), hits give low values 0.995 | locus YJL095W, strain BCK1, hits give low values 0.929 and 1.04 | locus YJL115W, strain asf1, hits give low values 0.977 | locus YJL129C, strain trk1, hits give low values 1.01 | locus YJL134W, strain LCB3, hits give low values 0.996 | locus YJL154C, strain vps35, hits give low values 0.97 | locus YJL164C, strain tpk1, hits give low values 0.965 | locus YJL166W, strain qcr8, hits give low values 0.961 | locus YJL168C, strain set2, hits give low values 0.979 | locus YJL187C, strain SWE1 (second series), hits give low values 0.972 | locus YJL187C, strain SWE1, hits give low values 0.998 | locus YJR043C, strain POL32, hits give low values 0.977 | locus YJR066W, strain TOR1, hits give low values 0.998
